# Shown are actives, neighbours in structure and some others; about 3.8% of the full set was active somewhere.
# Nrf2 inh = Nrf2 qHTS screen for inhibitors; AID 504444, 2011; Potency, µM (series often up to 46 µM), hits mostly inhibitors; 360,000 tested, 2.1% active; A549 ARE-Fluc reporter, luciferase luminescence, 18-24 h; note: nearly all actives have a fitted effect of over 60% in size
#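 A549 ARE_Fluc cells, 5000/well, 5% FBS OPTI-MEM; compounds in dose-response, 18-24 h at 37 °C/5% CO2; CellTiter-Fluor viability read (Ex 405/Em 525), then BugLite luciferase luminescence = Nrf2 activity.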
# ATXN2 expr inh = Primary qHTS for Inhibitors of ATXN expression; AID 1745845, 2022; HEK-293 ATXN2-luciferase reporter, luminescence, 24 h; Potency, µM (series often up to 57 µM), most hits filed as inhibitors; 360,000 tested, 0.72% active; note: nearly all actives have a fitted effect of over 55% in size
#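 qHTS (up to 57 uM final) was run with 24 h compound exposure of reporter cells at 37 °C. Each well was multiplexed: SteadyGlo luminescence measured ATXN2-luciferase expression after a fluorogenic Gly-Phe-AFC viability readout (25 uM final).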
# A549 tox = Nrf2 qHTS screen for inhibitors: counterscreen for cytotoxicity. A549 ARE-Fluc cells, CellTiter-Fluor viability, 18-24 h. Potency, µM (highest dose often 46 µM), actives largely listed as inhibitors. 390,000 tested, 0.16% active. AID 504648, 2011
#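 A549 ARE-Fluc cells in 5% FBS OPTI-MEM, 5000 cells/well, rested 2 h then exposed to compounds in concentration-response for 18-24 h at 37 °C. Viability by CellTiter-Fluor fluorescence (Ex 405/Em 525) after 30 min; luciferase luminescence (BugLite, 15 min, RT) read afterwards.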
# ATXN viability = Viability Counterscreen for Primary qHTS for Inhibitors of ATXN expression; AID 651635, 2014; Potency, µM (series often up to 56.7 µM), actives largely listed as cytotoxic; S2 cells (HEK-293 line with an ATXN2-luciferase reporter) viability, CellTiter-Fluor protease fluorescence, 24 h; 400,000 tested, 0.49% active; note: nearly all actives have a fitted effect of over 40% in size
# HepG2 tox = qHTS for Inhibitors of TGF-b: Cytotox Counterscreen; HepG2 CAGA-GFP viability, ATP luminescence, 18 h; Potency, µM (titrated, usually from 46.1 µM), actives largely listed as cytotoxic; 410,000 tested, 0.76% active
#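 CellTiter-Glo luminescence gave cytotoxicity after 18 hours at 37 degrees C. The cells were HepG2 CAGA-GFP in 1% FBS DMEM, stimulated with 500 pg/mL TGF-beta after compound addition. %Activity was normalised to no-cell wells (complete cell-killing) and DMSO (no toxicity), and curves were fitted and classified.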
# TGFb SMAD3 inh = qHTS for Inhibitors of TGF-b; HepG2 CAGA-GFP TGF-b/SMAD3 reporter, GFP fluorescence, 18 h; TGF-beta stimulated, 500 pg/mL final; Potency, µM (series often up to 46.1 µM), actives largely listed as inhibitors; 410,000 tested, 1.2% active; note: nearly all actives have a fitted effect of over 65% in size
#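 HEPG2 CAGA-GFP reporter cells (1000/well, DMEM with 1% FBS) received compounds, then recombinant TGF-beta at 500 pg/mL final for 18 hours at 37 degrees C. Per-cell GFP summed per well was normalised to unstimulated and stimulated DMSO controls before curve fitting.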
# Hits are given with their value; – = inactive; ? = inconclusive; · = no result shown; ! = not confirmed by another sample; [ ] = dose if it differs, or a comment. Calls come from the whole dose curve; as a rule, active = well fitted curve in the direction sought with a large enough effect; inconclusive = small, poorly fitted or top-dose-only effect, or another doubt; inactive = no such curve, though single readings can be large; an effect the other way counts as inactive or inconclusive.
SMILES,Nrf2 inh,ATXN2 expr inh,A549 tox,ATXN viability,HepG2 tox,TGFb SMAD3 inh
O=C(Nc1ccc(F)cc1F)c1ccc2c(c1)CCN2S(=O)(=O)c1ccc(Cl)cc1,?,–,–,?,–,–
Cc1ccc(NC(=O)c2ccc(-c3nn(C)c(=O)c4ccccc34)cc2)cc1,?,?,–,?,–,–
CC(=O)ON(C(C)=O)c1ccc(/C=C2\C=Cc3ccccc32)cc1,·,·,·,·,–,–
COc1ccccc1CNC(=O)c1ccc(-c2ccccc2Cl)o1,–,–,–,–,–,15.8µM
O=C(NC(=S)Nc1ccc(S(=O)(=O)Nc2nccs2)cc1)c1ccccc1,–,–,–,–,16µM,–
COc1ccc(CNC(=O)c2nnn(-c3cccc(C(F)(F)F)c3)c2N)cc1,?,–,–,–,–,–
CC(C)Oc1ccc(CN2CCC2(C)C(=O)Nc2cccc(Oc3ccccc3)c2)cc1 (centres undefined),·,–,·,–,–,–
CNC(CC(=O)c1ccc([N+](=O)[O-])cc1)C(Cl)(Cl)Cl (centres undefined),?,25.1µM,–,28.2µM,10µM,3.16µM
Cc1ccc(NC(=O)c2ccccc2NS(=O)(=O)c2ccc(F)cc2)cc1S(=O)(=O)N1CCCCC1,23µM,?,?,–,–,?
CCCC[C@H](CN[C@@H](CNC)[C@H](C)CC)NCCC12CCC(CC1)C2,–,28µM,–,28µM,–,?
Cc1ccccc1NC(=O)CSc1nc(-c2ccccc2C)nc2cc(=O)[nH]n12,–,?,–,?,–,3.55µM
Cc1ccc2ccc(Cl)cc2n1,·,–,·,–,·,·
CCOC(=O)N/N=C/c1cn(Cc2ccc(F)cc2)c2ccccc12,–,·,–,–,–,2.24µM
COCCn1ccc2c(OCC(=O)NCc3ccc(C)cc3)cccc2c1=O,–,–,–,?,–,–
O=C(Nc1nc2ccccc2n1CCN1CCOCC1)c1cn(-c2ccccc2)nc1-c1ccccc1,21µM,?,?,?,–,–
CCn1cc(C(=O)N[C@@H](CCSC)C(=O)NCCCOC)c(=O)c2cc3c(cc21)OCO3,–,·,–,?,–,–
CCn1cc(S(=O)(=O)N2CCN(c3ccc(Cl)cc3)CC2)cn1,12µM,–,–,–,–,–
COC(=O)c1ccccc1NC(=O)CCC(=O)N1CCSc2ccccc21,–,–,?,–,–,–
COC(=O)c1cc(NC(=O)c2cc(C(C)(C)C)nn2Cc2ccc(F)cc2)ccc1N1CCOCC1,13µM,·,–,?,–,?
COc1ccc2nc3sc(C(=O)N4CCN(c5ccccc5)CC4)cc3cc2c1,–,–,–,–,–,–
O=C(NC(c1ccc(Cl)cc1)c1cc(Cl)c2cccnc2c1O)c1cccnc1 (centres undefined),10.3µM,?,?,–,–,?
N#CC1=C(N)NC(=S)C(C(N)=O)C1c1ccccc1F (centres undefined),–,–,–,–,–,–
COc1ccc(-c2nc(CS(=O)CC(=O)NCc3ccc4c(c3)OCO4)c(C)o2)cc1OC (centres undefined),?,–,–,–,–,–
COc1cc(C2CC(=O)c3c([nH]c(C(=O)OC4CCCCC4)c3C)C2)cc(OC)c1OC (centres undefined),·,?,?,?,–,–
CCN1CCN(c2ccc(S(=O)(=O)N3CCCCC3)cc2NC(=O)Cc2ccc(Cl)c(Cl)c2)CC1,–,–,–,–,18µM,16µM
SMILES,Nrf2 inh,ATXN2 expr inh,A549 tox,ATXN viability,HepG2 tox,TGFb SMAD3 inh
COc1ccccc1NC(=O)CN1C(=O)C2(SCC(=O)N2c2ccc(C)c(C)c2)c2ccccc21 (centres undefined),21µM,?,?,?,–,–
O=C(c1ccccc1)C1(c2ccccc2)OC1c1ccccc1 (centres undefined),–,–,–,–,–,–
CCn1c(=O)cc(SCC(=O)Nc2ccc(C)c(F)c2)c2ccccc21,23µM,–,–,?,–,–
Cc1ccc(C(=O)CSc2nnc(CNc3nc(-c4ccccc4)cs3)n2C)cc1,?,–,–,?,–,?
COc1ccc(C(=O)c2c(-c3ccsc3)oc3ccc(-c4ccc(OC)cc4)cc23)cc1,–,–,–,–,–,–
CCOC(=O)N1CCC(NS(=O)(=O)c2ccc(C)cc2)CC1,–,–,–,·,–,–
NNC(=O)C1=NOC2COC3(CCN(c4ncccn4)CC3)OCC12 (centres undefined),?,–,–,–,–,–
CCCN(CCC)CCCNC(=O)c1cc2c(-c3ccc(Cl)cc3)nn(C)c2s1,–,?,?,25µM,–,?
Cc1ccc2c(CN3CCCCC3)cc(=O)oc2c1C,–,–,–,–,–,–
Cc1cnc2c(C)cccc2c1C,·,·,·,·,–,–
CCOc1ccc(C(=O)O/N=C(\N)c2ccccn2)cc1,?,·,–,–,–,–
COc1ccc(C[C@H]2CN3C(=NC[C@H]3Cc3ccccc3)N2CCNC(=O)c2ccc(C)c(Br)c2)cc1,–,?,?,28µM,–,?
Cc1cccc(OCC(O)Cn2c(=N)n(CCN3CCCCC3)c3ccccc32)c1 (centres undefined),–,?,?,·,11µM!,?
COc1ccc(S(=O)(=O)N2CCC(C(=O)N3CCN(C)CC3)CC2)cc1Cl,–,–,–,–,–,–
Cc1cc(N/N=C/c2ccccc2)nc(NCc2ccccc2)n1,–,–,–,–,–,?
C=CCc1cccc(CNc2nc3ccccc3n2C(C)C)c1O,?,31.6µM,–,?,–,12.6µM
O=C(NCc1ccccc1)c1ccc2c(c1)nc1n2CCOC1,·,·,–,·,–,–
Cc1oc2c(c1C(=O)O)C(=O)c1ccccc1C2=O,?,–,–,–,7.08µM,5.01µM
Cc1ccc(-n2c3nc(=O)[nH]c(=O)c-3cc3c(C)nn(-c4ccccc4)c32)cc1Cl,–,–,–,–,–,–
Cc1cccc(CN2C(=O)[C@H]3Cc4c([nH]c5ccccc45)C(C)(C)N3C2=O)c1,?,?,–,?,–,11µM
CCN(CC)C(=O)CSc1nc(-c2ccccc2F)nc2c1Cc1c(CO)cnc(C)c1O2,–,–,–,–,–,–
CCN1C(=O)C2(c3ccccc31)c1c(oc3ccc(F)cc3c1=O)C(=O)N2CCCOC (centres undefined),–,–,–,–,–,–
CC1(Cc2ccc(C(F)(F)F)o2)C(=O)Nc2cc(-c3ccc(F)cc3F)ccc21 (centres undefined),·,?,·,?,20µM,?
CC(=O)c1cccc(NS(=O)(=O)c2cc3c(cc2C)N(C(C)=O)CCO3)c1,18µM,–,?,–,–,–
CCN(Cc1ccccc1)c1ccc(/C=N/NC(=O)c2cccc(S(=O)(=O)N3CCOCC3)c2)cc1,11.6µM,–,–,–,–,–
COc1ccc(CNCc2cn(-c3cccc(F)c3)nc2-c2ccc(C)o2)cc1,–,·,–,?,–,13µM

# Compound activity as filed in PubChem.
